Molecules are shown by their SMILES. Unmarked numbers belong to inactive results.

Common to all, as to test: log2 ratio of Biotin-Ahx-Ub-VS probe labelling (fragment/DMSO); higher = less target engagement (more negative = stronger competition), active = hit call of the paper (q ≤ 0.05, log2 ratio ≤ -1)
Common to all, as to settings: compound concentration: 200 uM; treatment time: 3 h

One assay has as its target T1, OTUD6B (UniProt Q8N6M0).
T1 sequence (whole entry): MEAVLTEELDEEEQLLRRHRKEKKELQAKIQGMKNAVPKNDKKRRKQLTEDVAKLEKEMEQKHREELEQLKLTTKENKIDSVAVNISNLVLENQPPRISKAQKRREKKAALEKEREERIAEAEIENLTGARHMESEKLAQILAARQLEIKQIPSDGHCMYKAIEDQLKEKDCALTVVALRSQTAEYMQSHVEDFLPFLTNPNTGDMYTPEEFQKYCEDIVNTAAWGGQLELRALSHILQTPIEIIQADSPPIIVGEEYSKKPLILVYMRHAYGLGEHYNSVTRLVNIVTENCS
Summed up:
(§1)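 HEK293T lysate in Tris/CHAPS/IGEPAL buffer with protease inhibitors (495 µg per sample) was given fragment at 200 µM or vehicle for 3 h, in triplicate. It then received Biotin-Ahx-Ub-VS at 0.5 µM final for 1 h. Labelled DUBs were NeutrAvidin-enriched, digested with LysC and trypsin, and run by diaPASEF LC-MS/MS. Values are average log2 fragment/vehicle ratios by unpaired t-test on global-median-normalised Spectronaut quantities of proteins with ≥2 unique peptides.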

The next assay concerns the target T2, OTUD7B (UniProt Q6GQQ9).
T2 sequence (whole entry): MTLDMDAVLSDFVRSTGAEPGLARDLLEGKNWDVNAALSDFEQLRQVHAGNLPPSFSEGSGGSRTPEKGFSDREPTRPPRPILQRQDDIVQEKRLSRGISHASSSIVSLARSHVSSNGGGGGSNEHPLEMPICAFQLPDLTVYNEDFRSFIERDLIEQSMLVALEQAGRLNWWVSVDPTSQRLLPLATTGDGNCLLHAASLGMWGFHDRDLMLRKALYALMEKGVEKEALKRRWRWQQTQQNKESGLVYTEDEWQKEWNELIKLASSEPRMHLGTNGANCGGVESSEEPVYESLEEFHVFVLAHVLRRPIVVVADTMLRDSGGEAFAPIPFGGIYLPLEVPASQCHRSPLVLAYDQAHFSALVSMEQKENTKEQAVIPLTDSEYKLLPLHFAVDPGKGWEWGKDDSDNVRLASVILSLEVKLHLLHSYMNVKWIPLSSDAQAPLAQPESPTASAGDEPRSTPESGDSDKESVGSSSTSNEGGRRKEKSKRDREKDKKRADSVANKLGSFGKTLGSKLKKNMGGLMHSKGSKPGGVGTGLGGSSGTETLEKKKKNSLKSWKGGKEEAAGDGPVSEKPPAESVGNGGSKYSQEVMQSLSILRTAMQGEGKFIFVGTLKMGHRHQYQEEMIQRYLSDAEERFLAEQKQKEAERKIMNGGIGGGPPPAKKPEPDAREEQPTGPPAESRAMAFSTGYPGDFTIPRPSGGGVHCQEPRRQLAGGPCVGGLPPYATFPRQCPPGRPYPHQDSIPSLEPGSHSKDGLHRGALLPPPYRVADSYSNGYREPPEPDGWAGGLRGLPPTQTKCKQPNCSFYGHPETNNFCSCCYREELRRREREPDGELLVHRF
Summed up: as §1

The target of the next assay is PRPF8 (UniProt Q6P2Q9). Summed up:
as §1

The target in a further assay is T3, PSMD7 (UniProt P51665).
T3 sequence (whole entry): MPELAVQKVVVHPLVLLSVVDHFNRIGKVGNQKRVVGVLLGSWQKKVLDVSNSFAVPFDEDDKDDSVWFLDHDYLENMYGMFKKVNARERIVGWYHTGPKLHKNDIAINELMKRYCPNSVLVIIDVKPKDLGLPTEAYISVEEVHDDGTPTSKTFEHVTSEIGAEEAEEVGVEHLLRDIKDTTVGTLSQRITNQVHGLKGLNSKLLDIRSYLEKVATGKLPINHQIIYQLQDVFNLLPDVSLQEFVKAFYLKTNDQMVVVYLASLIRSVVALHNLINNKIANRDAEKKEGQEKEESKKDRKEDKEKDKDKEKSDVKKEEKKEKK
Summed up: as §1

The next assay deals with UCHL1 (UniProt P09936). Summed up:
as §1

The target in the next assay is T4, UCHL3 (UniProt P15374).
T4 sequence (whole entry): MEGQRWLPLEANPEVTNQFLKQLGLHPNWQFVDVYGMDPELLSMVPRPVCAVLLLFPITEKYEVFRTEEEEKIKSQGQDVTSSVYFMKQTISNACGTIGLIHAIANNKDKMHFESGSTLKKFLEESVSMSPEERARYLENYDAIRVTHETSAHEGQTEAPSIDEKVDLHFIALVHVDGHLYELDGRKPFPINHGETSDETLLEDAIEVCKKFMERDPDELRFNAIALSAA
An outline of the steps:
as §1

For a further assay, the target named is T5, UCHL5 (UniProt Q9Y5K5).
T5 sequence (whole entry): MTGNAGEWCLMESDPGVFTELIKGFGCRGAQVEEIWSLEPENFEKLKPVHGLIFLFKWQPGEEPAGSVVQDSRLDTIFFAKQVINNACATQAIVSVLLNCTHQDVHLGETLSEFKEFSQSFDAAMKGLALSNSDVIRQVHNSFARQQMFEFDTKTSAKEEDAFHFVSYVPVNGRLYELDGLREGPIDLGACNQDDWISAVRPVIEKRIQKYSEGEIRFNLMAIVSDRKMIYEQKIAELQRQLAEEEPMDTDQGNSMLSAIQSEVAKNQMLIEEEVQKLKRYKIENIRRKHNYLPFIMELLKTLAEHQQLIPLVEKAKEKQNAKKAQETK
An outline of the steps: as §1

The next assay concerns the target USP10 (UniProt Q14694). Summed up:
as §1

The next assay concerns the target T6, USP15 (UniProt Q9Y4E8).
T6 sequence (whole entry): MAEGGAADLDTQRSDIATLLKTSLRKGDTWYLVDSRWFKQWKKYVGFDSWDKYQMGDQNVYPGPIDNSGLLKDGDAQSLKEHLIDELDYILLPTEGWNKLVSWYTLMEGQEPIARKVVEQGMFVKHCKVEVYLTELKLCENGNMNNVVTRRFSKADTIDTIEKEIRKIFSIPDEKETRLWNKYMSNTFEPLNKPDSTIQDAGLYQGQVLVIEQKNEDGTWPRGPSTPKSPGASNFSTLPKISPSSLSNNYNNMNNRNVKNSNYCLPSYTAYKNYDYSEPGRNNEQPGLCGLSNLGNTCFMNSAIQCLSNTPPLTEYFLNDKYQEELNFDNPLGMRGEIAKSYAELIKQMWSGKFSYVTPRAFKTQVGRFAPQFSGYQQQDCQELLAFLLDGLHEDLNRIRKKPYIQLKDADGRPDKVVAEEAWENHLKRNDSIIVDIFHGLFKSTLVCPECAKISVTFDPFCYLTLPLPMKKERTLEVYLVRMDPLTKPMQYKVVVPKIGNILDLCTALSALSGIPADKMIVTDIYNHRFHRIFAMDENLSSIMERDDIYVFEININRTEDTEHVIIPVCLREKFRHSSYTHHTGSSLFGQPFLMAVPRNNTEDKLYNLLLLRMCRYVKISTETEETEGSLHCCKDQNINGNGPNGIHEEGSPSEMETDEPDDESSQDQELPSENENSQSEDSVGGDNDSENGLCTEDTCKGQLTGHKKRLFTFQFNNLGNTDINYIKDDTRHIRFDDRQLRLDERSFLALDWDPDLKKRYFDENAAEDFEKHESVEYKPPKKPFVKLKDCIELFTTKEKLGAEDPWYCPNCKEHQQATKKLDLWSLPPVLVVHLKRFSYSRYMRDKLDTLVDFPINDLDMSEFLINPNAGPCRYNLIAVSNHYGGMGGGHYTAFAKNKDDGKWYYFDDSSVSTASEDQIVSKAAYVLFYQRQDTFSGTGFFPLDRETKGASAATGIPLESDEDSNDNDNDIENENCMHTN
Summed up:
as §1

The next assay addresses USP16 (UniProt Q9Y5T5). Summed up:
as §1

Chain of USP16 (Q9Y5T5 whole entry, looked up): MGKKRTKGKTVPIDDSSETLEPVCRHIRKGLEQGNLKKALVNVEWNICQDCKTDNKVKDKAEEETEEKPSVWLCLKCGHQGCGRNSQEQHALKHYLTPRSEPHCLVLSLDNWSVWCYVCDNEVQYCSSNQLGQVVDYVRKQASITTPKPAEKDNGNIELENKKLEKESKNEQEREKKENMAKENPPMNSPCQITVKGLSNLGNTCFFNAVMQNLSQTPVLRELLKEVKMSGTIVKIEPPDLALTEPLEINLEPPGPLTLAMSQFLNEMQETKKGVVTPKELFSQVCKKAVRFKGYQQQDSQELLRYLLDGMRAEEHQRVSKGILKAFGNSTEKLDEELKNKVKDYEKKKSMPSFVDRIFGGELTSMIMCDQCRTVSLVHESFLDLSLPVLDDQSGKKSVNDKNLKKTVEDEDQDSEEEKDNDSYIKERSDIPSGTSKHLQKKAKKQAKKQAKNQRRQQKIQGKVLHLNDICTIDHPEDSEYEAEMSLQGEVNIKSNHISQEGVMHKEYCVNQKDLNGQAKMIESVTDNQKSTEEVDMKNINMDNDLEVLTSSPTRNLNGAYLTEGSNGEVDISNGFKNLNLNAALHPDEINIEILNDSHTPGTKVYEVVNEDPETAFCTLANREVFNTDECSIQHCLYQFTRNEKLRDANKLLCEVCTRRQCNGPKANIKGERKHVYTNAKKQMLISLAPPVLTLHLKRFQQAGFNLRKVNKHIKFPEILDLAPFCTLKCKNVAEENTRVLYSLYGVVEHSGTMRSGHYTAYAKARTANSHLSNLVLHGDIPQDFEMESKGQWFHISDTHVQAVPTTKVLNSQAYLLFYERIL
Chain of UCHL1 (P09936 whole entry, looked up): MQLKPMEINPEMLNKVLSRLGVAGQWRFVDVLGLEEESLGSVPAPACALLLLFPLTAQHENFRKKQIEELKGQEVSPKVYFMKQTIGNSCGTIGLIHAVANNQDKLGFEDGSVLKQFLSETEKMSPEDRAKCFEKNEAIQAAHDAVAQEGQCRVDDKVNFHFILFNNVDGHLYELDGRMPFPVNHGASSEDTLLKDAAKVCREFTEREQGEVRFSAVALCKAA
Chain of USP10 (Q14694 whole entry): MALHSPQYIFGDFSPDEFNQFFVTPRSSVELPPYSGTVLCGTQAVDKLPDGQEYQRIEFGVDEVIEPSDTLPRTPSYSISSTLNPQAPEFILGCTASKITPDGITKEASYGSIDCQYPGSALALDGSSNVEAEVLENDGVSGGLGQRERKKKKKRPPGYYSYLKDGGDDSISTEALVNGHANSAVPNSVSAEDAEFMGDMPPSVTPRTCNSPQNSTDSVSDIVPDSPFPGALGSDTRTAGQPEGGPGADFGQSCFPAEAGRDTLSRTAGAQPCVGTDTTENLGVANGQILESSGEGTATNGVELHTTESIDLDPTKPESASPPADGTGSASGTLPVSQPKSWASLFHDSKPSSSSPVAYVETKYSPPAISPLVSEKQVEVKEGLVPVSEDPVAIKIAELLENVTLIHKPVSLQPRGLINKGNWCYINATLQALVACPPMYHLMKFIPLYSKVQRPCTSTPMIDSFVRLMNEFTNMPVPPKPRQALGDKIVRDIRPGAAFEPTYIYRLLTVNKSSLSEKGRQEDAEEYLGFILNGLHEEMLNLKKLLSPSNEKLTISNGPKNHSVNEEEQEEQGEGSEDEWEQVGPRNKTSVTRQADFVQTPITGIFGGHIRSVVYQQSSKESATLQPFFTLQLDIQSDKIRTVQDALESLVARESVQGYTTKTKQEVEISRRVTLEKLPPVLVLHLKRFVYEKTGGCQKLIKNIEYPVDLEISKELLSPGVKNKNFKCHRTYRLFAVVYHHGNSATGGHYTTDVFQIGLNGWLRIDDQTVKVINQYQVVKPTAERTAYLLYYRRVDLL

With `O=C(CCl)N1CCOC(c2cccc(F)c2)C1` (stereo not given), the “log2 ratio of Biotin-Ahx-Ub-VS probe labelling” value was -0.268 with OTUD6B; -1.75 (active) in the assay with OTUD7B; -0.107 in the assay with PRPF8; -0.115 in the assay with PSMD7; -1.68 (active) with UCHL1; 0.156 with UCHL3. For the same compound, the “log2 ratio of Biotin-Ahx-Ub-VS probe labelling” value was -0.463 in the assay with UCHL5, -0.284 with USP10, -0.387 with USP15 and 0.0465 with USP16.

Values taken from the supplement of paper PMC11732987, “Enantioselective OTUD7B fragment discovery through chemoproteomics screening and high-throughput optimisation” (Communications Chemistry, 2025).
